Test results reported in PubChem BioAssay (NCI).
About 83,000 compounds went through this panel and 20% of them were active in at least one assay; those are over-represented in the sample as a whole.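 Method: cells in 96-well plates; compound added at one concentration; 48 h incubation; percent growth measured; values under 10 scored active.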 Values without a mark were called inactive. Calls of active or inactive are those of the source.

Legend:
Assay in all cases: NCI-60 one-dose screen, 48 h (100 = growth as untreated, 0 = no growth, -100 = all killed)
Conditions in all cases: 10 µM unless noted
SK-MEL-2 melanoma = tested on: SK-MEL-2 melanoma
SN12C renal = tested on: SN12C renal
UO-31 renal = tested on: UO-31 renal
TK-10 renal = tested on: TK-10 renal
ACHN renal = tested on: ACHN renal
CAKI-1 renal = tested on: CAKI-1 renal
A498 renal = tested on: A498 renal
CCRF-CEM leukemia = tested on: CCRF-CEM leukemia
MOLT-4 leukemia = tested on: MOLT-4 leukemia
SR leukemia = tested on: SR leukemia
RPMI-8226 leukemia = tested on: RPMI-8226 leukemia
OVCAR-8 ovarian = tested on: OVCAR-8 ovarian
OVCAR-5 ovarian = tested on: OVCAR-5 ovarian
OVCAR-4 ovarian = tested on: OVCAR-4 ovarian
SK-OV-3 ovarian = tested on: SK-OV-3 ovarian
IGROV1 ovarian = tested on: IGROV1 ovarian
OVCAR-3 ovarian = tested on: OVCAR-3 ovarian
HS 578T breast = tested on: HS 578T breast
NCI/ADR-RES ovarian = tested on: NCI/ADR-RES ovarian

Row | SMILES | growth (SK-MEL-2 melanoma) | growth (SN12C renal) [%] | growth (UO-31 renal) | growth (TK-10 renal) | growth (ACHN renal) | growth (CAKI-1 renal) [%] | growth (A498 renal) | growth (CCRF-CEM leukemia) [%] | growth (MOLT-4 leukemia) | growth (SR leukemia) | growth (RPMI-8226 leukemia) | growth (OVCAR-8 ovarian) [%] | growth (OVCAR-5 ovarian) [%] | growth (OVCAR-4 ovarian) | growth (SK-OV-3 ovarian) [%] | growth (IGROV1 ovarian) [%] | growth (OVCAR-3 ovarian) | growth (HS 578T breast) [%] | growth (NCI/ADR-RES ovarian)
1 | CN1CCN(c2ccc(Nc3nc(NCCCNS(=O)(=O)c4ccc(Cl)cc4)c4sccc4n3)cc2)CC1 | -9.34% (active) | 36.7 | -58.9% (active) | 9.93% (active) | 6.32% (active) | 10.8 | 19.7% | 13 | 4.92% (active) | 5.77% (active) | 4.97% (active) | 17 | 39.5 | -0.0486% (active) | 54.1 | 25.9 | -6.9% (active) | 20.2 | 47.7%
2 | CN1CCN(c2ccc(Nc3nc(NCCNC(=O)c4ccccc4)c4sccc4n3)cc2)CC1 | 96.6% | 74 | 66% | 137% | 54.6% | 48.3 | 130% | 27.9 | 13.9% | 5.68% (active) | 33.4% | 62.4 | 84.1 | 55.4% | 123 | 87.9 | 76.9% | 81 | 91.7%
3 | CC(=O)c1c([Si](C)(C)C)c2cc(C#N)ccn2c1C(=O)c1ccc(Br)cc1 | 89.4% | 96.6 | 77.2% | 98% | 82.1% | 52 | 78.9% | 91.8 | 85.3% | 87.9% | 92.1% | 94.8 | 79 | 76.2% | 98.3 | 68.7 | – | 79.3 | 88.6%
4 | N#Cc1c(-c2cccs2)cc(-c2cnccn2)nc1SCC(=O)N/N=C/c1ccccc1 | 103% | 45.5 | 75.8% | -14.7% (active) | 56.9% | 48.2 | 87.8% | 62.6 | 71.8% | 55.9% | -23.7% (active) | 43.4 | 87.2 | 3.09% (active) | 106 | 61.9 | 27.7% | 40.7 | 37%
5 | C/C(=N\NC(=O)/C=C/CC(=O)O)c1nnn(-c2ccc([N+](=O)[O-])cc2)c1C | 99.5% | 101 | 87.8% | 94.1% | 104% | 91.5 | 110% | 109 | 105% | 95.4% | 101% | 101 | 108 | 106% | 106 | 103 | – | 116 | 102%
6 | COc1cccc2c1C=CC1(O2)Oc2cccc(OC)c2C=C1C (stereo unspecified) | 57.7% | 49 | 47% | 103% | 40.4% | 29.2 | 5.37% (active) | 10.1 | 11.7% | 12.8% | 18.9% | 23.5 | 29.6 | 85.3% | 65.5 | 27.9 | – | 20.8 | 4.87% (active)
